Among all 290,000 compounds or so, about 3,000 (1%) were called active. No stated cut-off is given here; in the data, active means inhibition mostly above about 36% (no sharp cut-off); inactive means mostly below about 34%. Only a selection was taken, and actives are over-represented in it overall.

The term inhibition denotes the drop in the measured response relative to a control, in per cent.

A short description of this assay: inhibition of NOD1-driven NF-kB reporter – cell-based, luminescence, uHTS, primary screen (AID 1578).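 Further: HEK-293T reporter cells stimulated with the NOD1 agonist gamma-tri-DAP.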 To be noted: NOD1-driven NF-kB luciferase reporter cells, at 4 µM, stronger effect = higher value. On the technique in general: Reporter assays use an easily measured gene product as a stand-in for the process of interest.
As to `S=C(NC1CCCC1)NC1CCCC1`, the inhibition is 2.9% (inactive). Consider `Clc1ccc(NNc2ccnc3cc(Cl)ccc23)cc1`, for which the inhibition is -35.6% (inactive).

`CC1(C)CC(=O)c2sc(NS(=O)(=O)c3ccccc3)nc2C1`: the inhibition is -13.7% (inactive). The same measure for `COc1cccc(OCc2cc(C(=O)N3CCC(c4ccncc4)CC3)no2)c1`: 26.7% (inactive). The result for `CCCCC1S/C(=N/N=C/c2ccc(OC)cc2)N(Cc2ccc(OC)cc2)C1=O` (stereo not drawn) reads 75.2% (active); that for `COc1cc(OC)cc(C(=O)N[C@H](C(=O)OCC(=O)Nc2ccc(F)c(F)c2)C(C)C)c1`, -11.6% (inactive); that for `Fc1ccc(CSc2nnc3ccccn23)c(Cl)c1`, -35.7% (inactive). For the molecule `CCn1c2ccccc2c2nnc(SCCCn3c(=O)[nH]c4ccccc43)nc21`, the inhibition is -22.4% (inactive). The same measure for `O=C(CN1C(=O)c2ccccc2S1(=O)=O)c1ccccc1`: -2.1% (inactive); for `CCC(C)Sc1nc(O)c(Cc2ccccc2)c(=O)[nH]1` (stereo not drawn): 6.4% (inactive). On to `Cc1cccc(NC(=O)Nc2ccc(C#N)cc2)n1`, for which the inhibition was 62.7% (active). Consider `COc1ccc(CCNC(=O)CCC(=O)N2CCOc3ccc(C)cc32)cc1OC`, for which the inhibition is 10.2% (inactive). The same measure for `COc1ccccc1N(C(=O)c1ccco1)C(C(=O)NC1CCCC1)c1ccc(N2CCOCC2)cc1` (stereo not drawn): 37.6% (inactive). As to `CN(C)CCC1Sc2ccccc2Oc2ccccc21` (stereo not drawn), the inhibition is -13.4% (inactive). As to `NC(=O)c1c(NC(NC(=O)c2ccco2)(C(F)(F)F)C(F)(F)F)sc2c1CCCC2`, the inhibition is -24.2% (inactive).

As to `CC(=O)Nc1cccc(Cl)c1C(=O)O`, the inhibition was -21.4% (inactive). The same measure for `Cn1c(N2CCCC2)nc2c1c(=O)n(Cc1ccc(Cl)cc1)c(=O)n2C`: -9.4% (inactive). Regarding `COCCCn1c(SCc2ccccc2)nc2cc(OC)c(OC)cc2c1=N`, the inhibition was 5.9% (inactive).

On to `CCSc1nnc(NC(=O)c2ccc(Br)s2)s1`, for which the inhibition was -37.5% (inactive). The same measure for `Cc1[nH]n(C(N)=S)c(=O)c1N=Nc1ccc(Br)cc1`: -21.9% (inactive); for `Clc1ccc(-n2nnc(-c3nccs3)n2)cc1Cl`: 110% (active). As to `CCOc1cc(C2C(C(=O)OC)=CN(Cc3ccc(Cl)cc3)C=C2C(=O)OC)ccc1O`, the inhibition is -1.2% (inactive). The same measure for `Cc1ccc(CS(=O)(=O)CCC(=O)NCCN2CCCCC2C)cc1` (stereo not drawn): 96.5% (active); for `COc1ccc(O)c(-c2[nH]ncc2C(=O)c2cccc(C)c2)c1`: -6.8% (inactive). The same measure for `CCNC(=O)COC(=O)c1cc(-c2ccccc2)nn1-c1ccccc1`: -16.6% (inactive). The result for `CCCNC(=O)c1cc(S(=O)(=O)N2CCc3ccccc32)cn1C` reads 30.1% (inactive). Regarding `CN=c1scc(-c2cccs2)n1/N=C/c1ccccc1O`, the inhibition is 107% (active).

`CN(C)c1ccc(Nc2nc(N)c3ccccc3n2)cc1`: the inhibition was 73.8% (active). The same measure for `Cc1noc(C)c1C(=O)OCC(=O)Nc1ccccc1Oc1ccccc1`: -14% (inactive); for `Cc1ccc(-c2cc(C)nc3ncnn23)cc1`: -4.1% (inactive). Turning to `O=[N+]([O-])c1ccc(N=NN(CCO)CCO)cc1`, the inhibition is 6.1% (inactive).

For `Cc1ccc(Nc2nc(-c3sc(C)nc3C)cs2)cc1`, the inhibition was -5% (inactive).

Take `Oc1nc(Nc2ccccc2)sc1/C=C1\C=Nc2ccccc21`: the inhibition is -13.5% (inactive). The result for `O=C(CSc1ncnc2[nH]ncc12)Nc1nc(-c2ccc(F)c(F)c2)cs1` reads 46% (active). The result for `O=C(c1cc2ccccn2n1)N1CCN(c2cccc(C(F)(F)F)c2)CC1` reads 19.8% (inactive); that for `COc1ccccc1/C=C/c1ccc2cccc(O)c2n1`, -8.4% (inactive); that for `O=C(CSc1ccccn1)Nc1nonc1[N+](=O)[O-]`, 57.6% (active). On to `O=S(=O)(Nc1nc2ccccc2nc1Nc1ccc2c(c1)OCO2)c1ccccc1`, for which the inhibition was 57.6% (inactive).

Take `CCc1c(C)c(C#N)c2nc3ccccc3n2c1N(C)C`: the inhibition was 2% (inactive). The same measure for `COc1nc(N/N=C/c2ccc(C)cc2)nc(N2CCCCC2)n1`: -27.3% (inactive); for `Cc1nc(N2CCN(c3ccccn3)CC2)c2c(C)c(C(=O)Nc3ccc(F)cc3Cl)sc2n1`: 6.8% (inactive).

As to `COc1ccc(C(=O)NCCN2CCOCC2)c(OC)c1OC`, the inhibition was 4.8% (inactive). `COc1ccc(CCNC(=O)c2ccc(-c3ccc([N+](=O)[O-])cc3)o2)cc1OC`: the inhibition is 38.5% (inactive). The result for `CCOC(=O)c1c(CN2CCN(C)CC2)n(-c2ccccc2)c2cc(Br)c(O)cc12` reads -4% (inactive). With `CC(C(=O)NCc1ccccc1)N1C(=O)C2CC=C(Cl)CC2C1=O` (stereo not drawn), the inhibition is 13.9% (inactive). As to `COc1ccc(N2CCN(C(=O)C(C)(C)Oc3ccc(Cl)cc3)CC2)cc1`, the inhibition was -14.6% (inactive). The same measure for `COc1cccc(NC(=S)N2c3ccccc3CC2C)c1` (stereo not drawn): -26.6% (inactive). On to `C(=N\n1cnnc1)/C1CCCCC1`, for which the inhibition is -17.3% (inactive). The result for `COc1ccc(C(=O)NNC(=O)CN2CCC(n3nnc4cc(C)ccc43)CC2)cc1` reads -14.9% (inactive).

For `CC1CN(C(=O)CCNC(=O)c2ccc(Cl)cc2)CC(C)O1` (stereo not drawn), the inhibition is -15.6% (inactive). In the case of `Oc1ccc(N=Nc2c(O)ccc3ccccc23)cc1`, the inhibition was 24% (inactive). Consider `Cc1cc(C)nc(NC(=O)Cc2ccc([N+](=O)[O-])cc2)c1`, for which the inhibition was -15.5% (inactive). The same measure for `Cc1ccc(S(=O)(=O)CCc2nnc(NC(=O)C3CCCCC3)s2)cc1`: 1.5% (inactive). Regarding `O=C(CCCn1cc([N+](=O)[O-])cn1)Nc1cccnc1`, the inhibition is -11.6% (inactive). The result for `CCN(C(=O)COC(=O)CSc1ccc([N+](=O)[O-])cc1)C1CCS(=O)(=O)C1` (stereo not drawn) reads -23.6% (inactive); that for `CC(C)(C)c1cc(CN2CCN(CCO)CC2)cc(C(C)(C)C)c1O`, 45.2% (inactive); that for `Cc1nc(SCC(=O)N2CCCCC2)c2c(C)c(C)sc2n1`, -15.5% (inactive). Regarding `CCOC(=O)C(C)NC(=O)c1cn(-c2ccc(OC)cc2)c(=O)c2ccccc12` (stereo not drawn), the inhibition was 1.9% (inactive). For the molecule `COc1ccc(OC)c(N/C=C/C(=O)c2ccc(OC)c(OC)c2)c1`, the inhibition is -24.7% (inactive). In the case of `CN(C)S(=O)(=O)c1cccc(N=C2NN=C(c3ccccc3)CS2)c1`, the inhibition is 26.1% (inactive). `COCc1cc(C)nc(N2CCCCC2)c1C#N`: the inhibition was -7.1% (inactive). For the molecule `Cn1c(=O)c2nc3ccccc3nc2n(C)c1=O`, the inhibition is -21.3% (inactive).

Turning to `Cc1ccccc1OCC(=O)Nc1cccc(C(=O)O)c1`, the inhibition is 92% (active).
